# Laboratory results taken from the supplement of paper PMC8728848.
# This is one part of a sample in which the strongest signals are shown more often than they occur.
# B1: CC1G-11630 (Coprinopsis cinerea), A8P462 (protein)
# chain: MTTEAKIKLKAVVYWELVFDYDNSSNTGEITQSYTVKISQTSTRSTFASEVSTTTIDTLTKNNQEVDVGASYGAISANVSASWEHSEEVNNMLEKTTQTSTEDTYTVETEETRSYTIGPGGMLSLFQKHFSGPGMHVAFDVFTTDLELAKERTEIDIDVDVEAIRFVREIRVVYTDIMSEAPGDHVREINGKNPDINYGFNGKFVWLVPEQTRKTAQALTNVEFVSQAESDDRYWDLAAGAGGSNRYLIPVYDTNNKDKIYELALWRSDSYITHDKVKAAGWSGTTGDINSGRGGTYLNLVWKTRHAY
# Assays:
# Assay in all cases: glycan array binding signal (z-score within array); higher = stronger binding
# Details in all cases: glycan notation: IUPAC condensed, linker removed
# [1] = biological target: Fuc(a1-2)Gal(b1-3)[Fuc(a1-4)]GlcNAc(b1-2)Man(a1-3)[Fuc(a1-2)Gal(b1-3)[Fuc(a1-4)]GlcNAc(b1-2)Man(a1-3)]Man(b1-4)GlcNAc(b1-4)GlcNAc
# Outline: (§1)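 From the Consortium for Functional Glycomics database, 3228 arrays were curated, keeping only those whose protein sequence was available. Binding is given as a within-array Z-score averaged across arrays sharing a protein sequence and across linkers. Negative Z-scores can be read as non-binding.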
# [2] = biological target: Fuc(a1-2)Gal(b1-4)Fuc(a1-3)]GlcNAc(b1-2)Man(a1-3)[Fuc(a1-2)Gal(b1-4)[Fuc(a1-3)]GlcNAc(b1-2)Man(a1-6)]Man(b1-4)GlcNAc(b1-4)GlcNAc
# Outline: as §1
# [3] = biological target: Fuc(a1-2)Gal(b1-4)GlcNAc(b1-3)[Fuc(a1-3)[Gal(b1-4)]GlcNAc(b1-6)]Gal(b1-4)Glc
# Outline: as §1
# [4] = biological target: Fuc(a1-2)Gal(b1-4)GlcNAc6S
# Outline: as §1
# [5] = biological target: Fuc(a1-2)Gal(b1-4)[Fuc(a1-3)]GlcNAc(b1-3)GalNAc
# Outline: as §1
# [6] = biological target: Fuc(a1-2)[Gal(a1-3)]Gal(b1-4)[Fuc(a1-3)]Glc
# Outline: as §1
# [7] = biological target: Fuc(a1-2)[GalNAc(a1-3)]Gal(b1-3)GlcNAc(b1-2)Man(a1-3)[Fuc(a1-2)[GalNAc(a1-3)]Gal(b1-3)GlcNAc(b1-2)Man(a1-6)]Man(b1-4)GlcNAc(b1-4)[Fuc(a1-6)]GlcNAc
# Outline: as §1
# [8] = biological target: Fuc(a1-2)[GalNAc(a1-3)]Gal(b1-4)GlcNAc
# Outline: as §1
# Gal(a1-3)Gal(b1-3)GlcNAc = biological target: Gal(a1-3)Gal(b1-3)GlcNAc
# Outline: as §1
# Gal(a1-4)Gal(b1-4)Glc = biological target: Gal(a1-4)Gal(b1-4)Glc
# Outline: as §1
# [9] = biological target: Gal(a1-4)Gal(b1-4)GlcNAc(b1-2)Man(a1-3)[Gal(a1-4)Gal(b1-4)GlcNAc(b1-2)Man(a1-6)]Man(b1-4)GlcNAc(b1-4)GlcNAc
# Outline: as §1
# [10] = biological target: Gal(b1-3)[Fuc(a1-4)]GlcNAc(b1-2)Man
# Outline: as §1
# Gal(b1-4)Gal = biological target: Gal(b1-4)Gal
# Outline: as §1
# [11] = biological target: Gal(b1-4)GlcNAc(a1-6)Gal(b1-4)GlcNAc
# Outline: as §1
# [12] = biological target: Gal(b1-4)GlcNAc(b1-2)Man(a1-3)[Gal(b1-4)GlcNAc(b1-2)Man(a1-6)]Man(b1-4)GlcNAc(b1-4)GlcNAc
# Outline: as §1
# [13] = biological target: Gal(b1-4)GlcNAc(b1-2)Man(a1-6)Man(b1-4)GlcNAc(b1-4)GlcNAc
# Outline: as §1
# [14] = biological target: Gal(b1-4)GlcNAc(b1-3)Gal(b1-4)Glc
# Outline: as §1
# [15] = biological target: Gal(b1-4)GlcNAc(b1-3)Gal(b1-4)GlcNAc(b1-2)Man(a1-3)[Gal(b1-4)GlcNAc(b1-3)Gal(b1-4)GlcNAc(b1-2)Man(a1-6)]Man(b1-4)GlcNAc(b1-4)GlcNAc
# Outline: as §1
# [16] = biological target: Gal(b1-4)GlcNAc(b1-3)[Fuc(a1-3)GlcNAc(b1-6)]Gal(b1-4)Glc
# Outline: as §1
# Gal3S4S(b1-4)GlcNAc = biological target: Gal3S4S(b1-4)GlcNAc
# Outline: as §1
# Gal3S6S(b1-4)GlcNAc6S = biological target: Gal3S6S(b1-4)GlcNAc6S
# Outline: as §1
# Gal6S(b1-3)GlcNAc = biological target: Gal6S(b1-3)GlcNAc
# Outline: as §1
# [17] = biological target: GalNAc(b1-3)Gal(a1-4)Gal(b1-4)GlcNAc
# Outline: as §1
# GalNAc(b1-3)GlcNAc = biological target: GalNAc(b1-3)GlcNAc
# Outline: as §1
# GalNAc(b1-4)Gal(b1-4)Glc = biological target: GalNAc(b1-4)Gal(b1-4)Glc
# Outline: as §1
# GalNAc3S(b1-4)GlcNAc = biological target: GalNAc3S(b1-4)GlcNAc
# Outline: as §1
# [18] = biological target: GalNAc3S(b1-4)[Fuc(a1-3)]GlcNAc
# Outline: as §1
# GalNAc4S6S(b1-4)GlcNAc = biological target: GalNAc4S6S(b1-4)GlcNAc
# Outline: as §1
# [19] = biological target: GlcNAc(b1-2)Man(a1-3)[GlcNAc(b1-2)Man(a1-6)]Man(b1-4)GlcNAc(b1-4)[Fuc(a1-6)]GlcNAc
# Outline: as §1
# [20] = biological target: GlcNAc(b1-2)[GlcNAc(b1-4)]Man(a1-3)[GlcNAc(b1-4)][GlcNAc(b1-2)Man(a1-6)]Man(b1-4)GlcNAc(b1-4)GlcNAc
# Outline: as §1
# [21] = biological target: GlcNAc(b1-3)Gal(b1-4)GlcNAc
# Outline: as §1
# [22] = biological target: GlcNAc(b1-3)Gal(b1-4)GlcNAc(b1-3)Gal(b1-4)GlcNAc(b1-3)Gal(b1-4)GlcNAc(b1-3)Gal(b1-4)GlcNAc(b1-2)[GlcNAc(b1-3)Gal(b1-4)GlcNAc(b1-3)Gal(b1-4)GlcNAc(b1-3)Gal(b1-4)GlcNAc(b1-3)Gal(b1-4)GlcNAc(b1-6)]Man(a1-6)[GlcNAc(b1-3)Gal(b1-4)GlcNAc(b1-3)Gal(b1-4)GlcNAc(b1-3)Gal(b1-4)GlcNAc(b1-3)Gal(b1-4)GlcNAc(b1-2)Man(a1-3)]Man(b1-4)GlcNAc(b1-4)[Fuc(a1-6)]GlcNAc
# Outline: as §1
# [23] = biological target: GlcNAc(b1-4)Gal(b1-4)GlcNAc
# Outline: as §1
# GlcNAc(b1-6)GalNAc = biological target: GlcNAc(b1-6)GalNAc
# Outline: as §1
# [24] = biological target: Man(a1-2)Man(a1-3)[Man(a1-6)]Man(a1-6)[Man(a1-2)Man(a1-3)]Man(b1-4)GlcNAc(b1-4)GlcNAc
# Outline: as §1
# [25] = biological target: Neu5Ac(a2-3)Gal(b1-3)[Fuc(a1-4)]GlcNAc
# Outline: as §1
# [26] = biological target: Neu5Ac(a2-3)Gal(b1-4)[Fuc(a1-3)]GlcNAc
# Outline: as §1
# [27] = biological target: Neu5Ac(a2-3)Gal(b1-4)[Fuc(a1-3)]GlcNAc(b1-6)[Neu5Ac(a2-3)Gal(b1-3)]GalNAc
# Outline: as §1
# Neu5Ac(a2-6)Gal = biological target: Neu5Ac(a2-6)Gal
# Outline: as §1
# [28] = biological target: Neu5Ac(a2-6)Gal(b1-4)GlcNAc(b1-2)Man(a1-3)Man(b1-4)GlcNAc(b1-4)GlcNAc
# Outline: as §1
# [29] = biological target: Neu5Ac(a2-6)Gal(b1-4)GlcNAc(b1-2)Man(a1-6)[Gal(b1-4)GlcNAc(b1-2)Man(a1-3)]Man(b1-4)GlcNAc(b1-4)GlcNAc
# Outline: as §1
# [30] = biological target: Neu5Ac(a2-6)Gal(b1-4)GlcNAc(b1-3)Gal(b1-4)GlcNAc(b1-3)Gal(b1-4)GlcNAc(b1-2)Man(a1-3)[Neu5Ac(a2-6)Gal(b1-4)GlcNAc(b1-3)Gal(b1-4)GlcNAc(b1-3)Gal(b1-4)GlcNAc(b1-2)Man(a1-6)]GalNAc
# Outline: as §1
# [31] = biological target: Neu5Ac(a2-6)Gal(b1-4)GlcNAc(b1-3)Gal(b1-4)GlcNAc(b1-6)[Gal(b1-3)]GalNAc
# Outline: as §1
# [32] = biological target: Neu5Ac(a2-6)Gal(b1-4)GlcNAc(b1-3)[Neu5Ac(a2-6)Gal(b1-4)GlcNAc(b1-6)]GalNAc
# Outline: as §1
# [33] = biological target: Neu5Ac(a2-6)Gal(b1-4)GlcNAc(b1-6)GalNAc
# Outline: as §1
# [34] = biological target: Neu5Ac(a2-6)GlcNAc(b1-4)GlcNAc
# Outline: as §1
# [35] = biological target: Neu5Ac(a2-8)Neu5Ac(a2-3)[GalNAc(b1-4)]Gal(b1-4)Glc
# Outline: as §1
# [36] = biological target: Neu5Ac(a2-8)Neu5Ac(a2-8)Neu5Ac(a2-3)Gal(b1-4)Glc
# Outline: as §1
# [37] = biological target: Neu5Ac(a2-8)Neu5Ac(a2-8)Neu5Ac(a2-8)Neu5Ac(a2-3)[GalNAc(b1-4)]Gal(b1-4)Glc
# Outline: as §1
# [38] = biological target: Neu5Ac9Ac(a2-3)Gal(b1-3)GlcNAc
# Outline: as §1
# [39] = biological target: Neu5Ac9Ac(a2-3)Gal(b1-4)GlcNAc
# Outline: as §1
binder,measurement,setting,value
B1,glycan array binding signal (z-score),[1],2.22
same,glycan array binding signal (z-score),[2],1.38
same,glycan array binding signal (z-score),[3],-0.581
same,glycan array binding signal (z-score),[4],0.388
same,glycan array binding signal (z-score),[5],0.411
same,glycan array binding signal (z-score),[6],-0.641
same,glycan array binding signal (z-score),[7],-0.174
same,glycan array binding signal (z-score),[8],-0.601
same,glycan array binding signal (z-score),Gal(a1-3)Gal(b1-3)GlcNAc,6.02
same,glycan array binding signal (z-score),Gal(a1-4)Gal(b1-4)Glc,0.088
same,glycan array binding signal (z-score),[9],0.102
same,glycan array binding signal (z-score),[10],2.23
same,glycan array binding signal (z-score),Gal(b1-4)Gal,1.01
same,glycan array binding signal (z-score),[11],-0.631
same,glycan array binding signal (z-score),[12],-0.378
same,glycan array binding signal (z-score),[13],-0.208
same,glycan array binding signal (z-score),[14],-0.507
same,glycan array binding signal (z-score),[15],2.49
same,glycan array binding signal (z-score),[16],-0.538
same,glycan array binding signal (z-score),Gal3S4S(b1-4)GlcNAc,3.27
same,glycan array binding signal (z-score),Gal3S6S(b1-4)GlcNAc6S,2.52
same,glycan array binding signal (z-score),Gal6S(b1-3)GlcNAc,-0.544
same,glycan array binding signal (z-score),[17],0.165
same,glycan array binding signal (z-score),GalNAc(b1-3)GlcNAc,-0.463
same,glycan array binding signal (z-score),GalNAc(b1-4)Gal(b1-4)Glc,1.99
same,glycan array binding signal (z-score),GalNAc3S(b1-4)GlcNAc,-0.609
same,glycan array binding signal (z-score),[18],0.036
same,glycan array binding signal (z-score),GalNAc4S6S(b1-4)GlcNAc,0.25
same,glycan array binding signal (z-score),[19],-0.33
same,glycan array binding signal (z-score),[20],-0.368
same,glycan array binding signal (z-score),[21],-0.538
same,glycan array binding signal (z-score),[22],5.85
same,glycan array binding signal (z-score),[23],-0.152
same,glycan array binding signal (z-score),GlcNAc(b1-6)GalNAc,-0.182
same,glycan array binding signal (z-score),[24],-0.164
same,glycan array binding signal (z-score),[25],-0.138
same,glycan array binding signal (z-score),[26],-0.567
same,glycan array binding signal (z-score),[27],0.186
same,glycan array binding signal (z-score),Neu5Ac(a2-6)Gal,-0.074
same,glycan array binding signal (z-score),[28],-0.49
same,glycan array binding signal (z-score),[29],15.9
same,glycan array binding signal (z-score),[30],2.1
same,glycan array binding signal (z-score),[31],0.078
same,glycan array binding signal (z-score),[32],0.001
same,glycan array binding signal (z-score),[33],2.18
same,glycan array binding signal (z-score),[34],-0.717
same,glycan array binding signal (z-score),[35],0.069
same,glycan array binding signal (z-score),[36],-0.108
same,glycan array binding signal (z-score),[37],-0.33
same,glycan array binding signal (z-score),[38],0.279
same,glycan array binding signal (z-score),[39],-0.202
